Measurements published in PubChem BioAssay (NCATS).
Inconclusive results are not listed. Activity calls are given as the source filed them. Calls follow the shape of the dose curve; as a rule, active = well fitted curve in the direction sought with a large enough effect; inconclusive = small, poorly fitted or top-dose-only effect, or another doubt; inactive = no such curve, though single readings can be large; an effect the other way counts as inactive or inconclusive.

Tests used:
[1] = P-glycoprotein substrates identified in KB-3-1 adenocarcinoma cell line, qHTS therapeutic library screen (AID 1346986); also: nearly all actives have a fitted effect of over 60% in size
Outline: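 Compounds were tested in dose-response against KB-3-1 and KB-8-5-11 cells at 37 degree C for 72 h, and viability was measured by luminescence. AC50 values came from curve fitting with class-based activity calls.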

[2] = P-glycoprotein substrates identified in KB-8-5-11 adenocarcinoma cell line, qHTS therapeutic library screen (AID 1346987); also: nearly all actives have a fitted effect of over 65% in size
Outline: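 KB-8-5-11: colchicine-selected sub-line of KB-3-1 over-expressing P-gp; assay medium lacked colchicine. 72 h drug exposure at 37 degree C, CellTiter-Glo.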

[3] = tested on: Zika virus NS2B-NS3 protease (unlinked complex); experiment: Primary screen GU Rhodamine qHTS for Zika virus inhibitors: Unlinked NS2B-NS3 protease assay (AID 1347159); also: % is scaled to controls: 0 for no effect and ±100 for the full control effect; nearly all actives have a fitted effect of over 60% in size
Outline: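 Noncovalent NS2B hydrophilic domain/NS3 protease complex (25 nM final) in 10 mM Tris-HCl pH 8.0, 0.01% Tween 20, preincubated 15 min with compounds (up to 114 microM), then 1.5 microM Rhodamine110 substrate. Fluorescence change over 15 min fitted to 4-parameter Hill.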

[4] = target: Calcium and integrin-binding protein 1 (Homo sapiens) (UniProt Q99828); experiment: Primary qHTS for Identification of Calcium Integrin Binding Protein 1 (CIB1) Competitor (AID 1508620);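 also: GST tagged CIB1 binding a fluorescein labelled alphaIIb integrin peptide tracer; top concentration of the series differs between compounds; % is scaled to controls: 0 for no effect and ±100 for the full control effect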
Calcium and integrin-binding protein 1 (Homo sapiens), sequence (Q99828 whole entry, looked up): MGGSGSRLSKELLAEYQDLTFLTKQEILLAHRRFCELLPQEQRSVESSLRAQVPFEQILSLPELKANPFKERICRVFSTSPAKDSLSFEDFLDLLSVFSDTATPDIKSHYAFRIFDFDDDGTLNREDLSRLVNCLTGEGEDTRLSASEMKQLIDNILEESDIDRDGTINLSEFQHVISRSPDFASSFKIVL
Outline: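 Fluorescence polarization competition: GST-tagged CIB1 (1 uM final) preincubated with compound 15 min at room temperature, then FITC-labelled alphaIIb peptide (100 nM final) added. After 15 min at room temperature, polarization read at Ex 480/Em 540.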

[5] = Primary redox qHTS assay for identification of artifact compounds. (AID 1845223);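 also: 0% = DMSO and 100% = reference compound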
Outline: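 Amplex Red (25 uM) and HRP (250 mU/mL) in HBSS, with compounds for 15 min, then 250 uM DTT for 30 min, room temperature, dark. Fluorescence 525/598 nm read; normalized to DMSO and 10 uM DA3003; Hill fit.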

KB-3-1 = experiment: Cytotoxic Profiling of Annotated Libraries Using Quantitative High-Throughput Screening (AID 1296008); conditions: Five cell lines viability, CellTiter-Glo ATP luminescence, 48-72 h; max response: active compounds read low; also: nearly all actives have a fitted effect of over 60% in size; as to max response: % is scaled to controls: 0 for no effect and ±100 for the full control effect
Outline: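 Cells exposed to compounds for 48 or 72 hr at 37 degrees Celsius. Viability read as ATP-coupled luminescence with CellTiter-Glo after 10 min at room temperature.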

CAOV3 = experiment: Primary qHTS to identify gynecologic anti-cancer compounds using libraries of approved drugs and bioactive compounds (AID 1345084); conditions: Gynecologic cancer cell panel viability, ATPlite luminescence, 48 h; series mostly up to 57.5 µM; also: % is scaled to controls: 0 for no effect and ±100 for the full control effect; nearly all actives have a fitted effect of over 55% in size
Outline: (§1)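 Measured: luminescence after ATPlite addition (15 min, RT). Exposure: 48 h, 37 C, 5% CO2.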

HeLa = experiment: as above; conditions: Gynecologic cancer cell panel viability, ATPlite luminescence, 48 h; series mostly up to 57.5 µM
Outline: as §1

JEG-3 = experiment: as above; conditions: Gynecologic cancer cell panel viability, ATPlite luminescence, 48 h; series mostly up to 57.5 µM
Outline: as §1

SKOV3 = experiment: as above; conditions: Gynecologic cancer cell panel viability, ATPlite luminescence, 48 h; series mostly up to 57.5 µM
Outline: as §1

HACAT = experiment: qHTS assay to identify novel small-molecules to repurpose for Merkel cell carcinoma treatment (AID 1296009); conditions: MCC and control cell lines, CellTiter-Glo viability, 72 h; at 44.8 µM (top of the series) unless noted; also: nearly all actives have a fitted effect of over 60% in size
Outline: (§2)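 Cells were incubated with compound for 72 hr at 37 degree celsius before CellTiter-Glo addition. Luminescence was normalized with no-cell wells as full cytotoxicity and DMSO as baseline.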

CRL-7250 = normal cell line; experiment: as above; conditions: MCC and control cell lines, CellTiter-Glo viability, 72 h; series mostly up to 92 µM
Outline: as §2

C=CC(C)(C)c1[nH]c2c(CC=C(C)C)cc(CC=C(C)C)cc2c1C[C@@H]1NC(=O)[C@H](C)NC1=O
inactive: Potency [1] | Potency [2] | Potency [3] | Potency [4] | Potency [5] | outcome (KB-3-1) | Potency (CAOV3) | Potency (HeLa) | Potency (JEG-3) | Potency (SKOV3)

C[C@]12CC[C@H]3[C@@H](CCC4=C/C(=N/OCC(=O)O)CC[C@@]43C)[C@@H]1CC[C@@H]2O
inactive: Potency [1] | Potency [2] | Potency [3] | Potency [4] | Potency [5] | outcome (KB-3-1) | Potency (CAOV3) | Potency (HeLa) | Potency (JEG-3) | Potency (SKOV3)

Oc1ccc2c3c1O[C@H]1c4[nH]c5c(N=C=S)cccc5c4C[C@@]4(O)[C@@H](C2)N(CC2CC2)CC[C@]314
inactive: Potency [5] | max response (KB-3-1) -18.9% | outcome (HACAT) | Potency (CAOV3) | Potency (HeLa) | Potency (SKOV3)

CC(=O)O[C@@H]1[C@H]2CC[C@H]3[C@@](C)(O)[C@@H]4C[C@H](O)C(C)(C)[C@@]4(O)[C@H](O)C[C@@]13C[C@@]2(C)O
inactive: Potency [2] | Potency [4] | Potency [5] | max response (KB-3-1) 2.41% | Potency (CRL-7250) | Potency (CAOV3) | Potency (HeLa) | Potency (JEG-3) | Potency (SKOV3)

C[C@]12CCC(=O)C=C1CC[C@@H]1[C@@H]2[C@@H](O)C[C@]2(C)C(=O)CC[C@@H]12
inactive: Potency [2] | Potency [4] | Potency [5] | max response (KB-3-1) 6.55% | Potency (CRL-7250) | Potency (CAOV3) | Potency (HeLa) | Potency (JEG-3) | Potency (SKOV3)

CN1CCc2cc3c(cc2C1C1OC(=O)c2c1ccc1c2OCO1)OCO3 (stereo not drawn)
inactive: Potency [5] | max response (KB-3-1) -4.22% | Potency (CAOV3) | Potency (HeLa) | Potency (JEG-3) | Potency (SKOV3)

C/C=C1/CN2CC[C@]34C(=Nc5ccc(OC)cc53)C2C[C@@H]1C4(CO)C(=O)OC (stereo partly drawn)
inactive: Potency [2] | Potency [3] | Potency [4] | Potency [5] | max response (KB-3-1) 0.853% | outcome (HACAT) | Potency (CAOV3) | Potency (HeLa) | Potency (JEG-3) | Potency (SKOV3)

CC[C@H]1C2CC3[C@@H]4N(C)c5ccccc5[C@]45C[C@@H]([C@H]2[C@H]5O)N3[C@H]1O
inactive: Potency [2] | Potency [3] | max response (KB-3-1) 2.51% | outcome (HACAT) | Potency (CAOV3) | Potency (HeLa) | Potency (JEG-3) | Potency (SKOV3)
